Assay [1] relates to Wnt5a (protein binding on small-molecule microarray). The experiment in a line: Wnt5a binders on small-molecule microarray, primary screen, biophysical, 635/667 nm fluorescence (AID 1142).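 Further: fluorescence read at 667 nm with signal to noise per printed feature.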 The settings on record: 635 nm fluorescence, higher = more signal.
A short description of assay [2]: cell viability in Huh7 cells, primary screen, cytotoxicity control for HCV replication inhibitor project, CellTiter-Glo luminescence, basal, 48 h (AID 1143).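 Further: Huh7 hepatoma cells carrying a hepatitis C replication reporter with no stimulus; test concentration not given here.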 The settings on record: Huh7 HCV replicon, higher = more signal, called active from +8 up or from −8 down. In general terms: ATP-based viability assays read luminescence as a measure of living cells.
Assay [3] in a line: P. aeruginosa biofilm formation inhibitors, primary screen, PAO1 strain, BacTiter-Glo luminescence, LB-PBS (AID 1144). The settings on record: 12 h, higher = more signal.
A short description of assay [4]: CREB reporter modulators without forskolin, primary screen, cell-based, PC12, CRE-LacZ reporter, unstimulated (AID 1145). The settings on record: no forskolin, luminescence, 4.5 h, higher = more signal, called active from +8 up or from −8 down.
A short description of assay [5]: CREB reporter modulators under forskolin, primary screen, cell-based, PC12, CRE-LacZ reporter, forskolin-stimulated (AID 1146).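 Further: PC12 cells with 6xCRE LacZ reporter stimulated by forskolin 10 µM; beta-galactosidase reporter signal reflecting CREB driven transcription.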 The settings on record: luminescence, 4.5 h, higher = more signal, called active from +8 up or from −8 down.
The target of assay [6] is Streptavidin (Streptomyces avidinii) (UniProt P22629). In words: streptavidin binders on small-molecule microarray, primary screen, artefact control for SMM compound annotation, biophysical, 635/667 nm fluorescence (AID 1147).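 Further: signal reflects streptavidin binding to arrayed compounds as a control protein.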 As to conditions: streptavidin binding, higher = more signal.
The nature of assay [7]: small-molecule binders of probe aInhba, primary screen, biochemical, small-molecule microarray, 635/667 nm fluorescence (AID 1148).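 Further: score merges 667nm spot fluorescence with signal-to-noise for antibody binding to printed compounds.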 The settings on record: higher = more signal.
The target of assay [8] is Torsin-1A (Homo sapiens) (UniProt O14656). In words: torsin A binders from cell lysate, primary screen, small-molecule microarray, wild-type, 635/667 nm (AID 1149). As to conditions: COS7 hTOR1A-WT lysate, 635 nm fluorescence, higher = more signal.
Assay [9] has the same target. In words: small-molecule binders of mutant TOR1A in lysate, primary screen, cell lysate, small-molecule microarray, COS7 lysate, 635/667 nm fluorescence (AID 1150).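 Further: score pools 667 nm emission and signal to noise measuring lysate protein binding.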 The settings on record: COS7 hTOR1A mutant lysate, 635 nm fluorescence, higher = more signal.
Assay [10] deals with Sonic hedgehog protein (Shh). In words: small-molecule binders of Shh protein, primary screen, biochemical, small-molecule microarray, 635/667 nm fluorescence (AID 1151).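 Further: Shh protein binding to compounds spotted on small-molecule microarray slides; score combines spot fluorescence intensity with signal-to-noise across triplicate slides.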 The settings on record: small-molecule microarray binding, 635 nm fluorescence; higher = more signal.
The nature of assay [11]: E. coli DRC41 culture turbidity changes, primary screen, E. coli filamentation inducer project, strain DRC41, OD650, 48 h (AID 1152).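 Further: E. coli MC1000 strain DRC41 lacking acrAB efflux pump and sulA.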 As to conditions: E. coli DRC41 (acrAB sulA), higher = more signal, called active from +8 up or from −8 down.
Assay [12] can be described thus: small-molecule binders of probe aLefty1, primary screen, biochemical, small-molecule microarray, 635/667 nm fluorescence (AID 1153).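 Further: score merges spot fluorescence with signal-to-noise ratio from the scanned slide images.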 As to conditions: higher = more signal.
The nature of assay [13]: PSAC antagonists in infected red cells, primary screen, cell-based, P. falciparum Indochina, OD700, 1 h (AID 1154). As to conditions: P. falciparum Indochina infected RBC osmotic lysis, higher = more signal, called active from +8 up or from −8 down.
The nature of assay [14]: PSAC antagonists in infected red cells, primary screen, cell-based, P. falciparum Indochina, OD700, 2 h (AID 1155).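 Further: lysis reports solute entry through the parasite surface anion channel PSAC; channel blockers reduce lysis of infected cells.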 The settings on record: P. falciparum Indochina infected erythrocytes, osmotic lysis OD700; higher = more signal, called active from +8 up or from −8 down.
Assay [15] can be described thus: osmotic lysis modulators in infected erythrocytes, primary screen, PSAC antagonist project, cell-based, P. falciparum Indochina, OD700, 3 h (AID 1156). The settings on record: higher = more signal, called active from +8 up or from −8 down.
The nature of assay [16]: PSAC antagonists in infected red cells, primary screen, cell-based, P. falciparum Indochina, OD700, 18 h (AID 1157). As to conditions: P. falciparum Indochina infected erythrocytes, osmotic lysis OD700, 18 h; higher = more signal, called active from +8 up or from −8 down.
A short description of assay [17]: modulators of S6 phosphorylation in cells, primary screen, cell-based, A549, cytoblot, luminescence, serum-stimulated (AID 1158).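 Further: serum-stimulated A549 lung adenocarcinoma cells; signal is phosphorylated S6 detected by cytoblot immunostaining with HRP secondary.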 As to conditions: A549 phospho-S6 cytoblot, 5 h, higher = more signal.
In assay [18] the target is NADPH oxidase 2 (Homo sapiens) (UniProt P04839). The experiment in a line: NOX2-dependent H2O2 signal modulators, primary screen, NOX inhibitor project, cell-based, HEK293-NOX2, PMA-stimulated, Amplex Red fluorescence (AID 1159). Further: test concentration not given here. As to conditions: 45 min, higher = more signal, called active from +8 up or from −8 down.
The target of assay [19] is NADPH oxidase 4 (Homo sapiens) (UniProt Q9NPH5). The experiment in a line: NOX4-dependent H2O2 signal modulators, primary screen, NOX inhibitor project, cell-based, HEK293-NOX4, tetracycline-induced, Amplex Red fluorescence (AID 1160). As to conditions: 45 min, higher = more signal, called active from +8 up or from −8 down.
In assay [20] the target is NADPH oxidase 5 (Homo sapiens) (UniProt Q96PH1). In words: NOX5-dependent H2O2 signal modulators, primary screen, NOX inhibitor project, cell-based, HEK293-NOX5, Amplex Red fluorescence (AID 1161). The settings on record: HEK293-NOX5, ionomycin, 45 min, higher = more signal.

Calls of active or inactive are those of the source. Unless noted, how the calls were made is not given here.

Chain of NADPH oxidase 2 (Homo sapiens) (P04839 whole entry, looked up): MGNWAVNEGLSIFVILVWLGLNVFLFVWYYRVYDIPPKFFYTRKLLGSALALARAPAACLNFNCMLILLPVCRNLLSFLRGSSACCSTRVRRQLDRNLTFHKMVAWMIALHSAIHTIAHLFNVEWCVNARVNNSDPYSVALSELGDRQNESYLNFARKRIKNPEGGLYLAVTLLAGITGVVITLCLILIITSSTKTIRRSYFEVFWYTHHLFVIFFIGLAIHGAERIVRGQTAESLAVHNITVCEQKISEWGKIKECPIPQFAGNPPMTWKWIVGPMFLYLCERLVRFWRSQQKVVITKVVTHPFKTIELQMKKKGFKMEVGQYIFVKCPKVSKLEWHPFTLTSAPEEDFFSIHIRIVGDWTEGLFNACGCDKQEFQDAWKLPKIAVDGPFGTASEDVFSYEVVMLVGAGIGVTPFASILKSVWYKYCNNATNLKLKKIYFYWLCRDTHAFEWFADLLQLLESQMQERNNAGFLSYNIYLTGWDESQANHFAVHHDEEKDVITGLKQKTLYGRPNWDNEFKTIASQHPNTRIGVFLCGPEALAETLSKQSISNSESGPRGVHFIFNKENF
Chain of NADPH oxidase 4 (Homo sapiens) (Q9NPH5 whole entry, looked up): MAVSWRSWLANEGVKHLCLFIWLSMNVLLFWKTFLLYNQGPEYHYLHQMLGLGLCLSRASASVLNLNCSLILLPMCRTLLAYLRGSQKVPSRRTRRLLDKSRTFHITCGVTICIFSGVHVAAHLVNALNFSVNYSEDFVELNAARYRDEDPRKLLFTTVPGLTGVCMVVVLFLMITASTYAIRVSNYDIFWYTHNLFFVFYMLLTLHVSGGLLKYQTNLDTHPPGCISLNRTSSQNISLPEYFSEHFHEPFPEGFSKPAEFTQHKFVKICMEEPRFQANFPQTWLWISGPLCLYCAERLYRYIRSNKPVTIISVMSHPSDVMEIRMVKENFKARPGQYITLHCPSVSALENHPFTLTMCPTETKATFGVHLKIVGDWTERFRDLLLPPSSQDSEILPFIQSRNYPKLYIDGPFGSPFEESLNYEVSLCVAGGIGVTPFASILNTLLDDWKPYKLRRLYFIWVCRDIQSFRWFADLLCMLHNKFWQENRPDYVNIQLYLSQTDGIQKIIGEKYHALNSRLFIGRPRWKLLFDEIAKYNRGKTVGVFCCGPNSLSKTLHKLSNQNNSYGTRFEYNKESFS
Chain of NADPH oxidase 5 (Homo sapiens) (Q96PH1 whole entry, looked up): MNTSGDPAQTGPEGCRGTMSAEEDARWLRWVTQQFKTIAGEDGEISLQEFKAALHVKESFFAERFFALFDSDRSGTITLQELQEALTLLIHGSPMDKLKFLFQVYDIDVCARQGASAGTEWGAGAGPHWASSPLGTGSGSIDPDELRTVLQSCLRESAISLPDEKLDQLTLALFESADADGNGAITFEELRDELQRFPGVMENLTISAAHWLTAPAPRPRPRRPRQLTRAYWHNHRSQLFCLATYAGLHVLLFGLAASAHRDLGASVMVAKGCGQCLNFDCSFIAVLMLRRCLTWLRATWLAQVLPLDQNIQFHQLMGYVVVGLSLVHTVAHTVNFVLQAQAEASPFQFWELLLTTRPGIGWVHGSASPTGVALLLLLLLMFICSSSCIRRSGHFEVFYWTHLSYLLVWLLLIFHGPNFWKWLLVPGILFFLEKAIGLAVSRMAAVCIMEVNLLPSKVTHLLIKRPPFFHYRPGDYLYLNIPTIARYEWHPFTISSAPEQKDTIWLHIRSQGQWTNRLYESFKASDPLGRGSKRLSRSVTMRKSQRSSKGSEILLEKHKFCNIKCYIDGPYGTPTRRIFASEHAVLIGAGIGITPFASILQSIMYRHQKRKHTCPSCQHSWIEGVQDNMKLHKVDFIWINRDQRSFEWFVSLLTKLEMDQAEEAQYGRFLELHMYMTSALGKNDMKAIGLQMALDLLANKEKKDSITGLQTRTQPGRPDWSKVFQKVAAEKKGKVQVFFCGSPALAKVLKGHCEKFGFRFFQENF
Chain of Streptavidin (Streptomyces avidinii) (P22629 whole entry, looked up): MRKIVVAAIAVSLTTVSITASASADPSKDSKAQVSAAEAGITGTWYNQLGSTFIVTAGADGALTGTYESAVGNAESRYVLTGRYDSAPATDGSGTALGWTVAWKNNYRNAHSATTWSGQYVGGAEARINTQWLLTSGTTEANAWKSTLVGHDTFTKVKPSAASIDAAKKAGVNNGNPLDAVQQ
Chain of Torsin-1A (Homo sapiens) (O14656 whole entry, looked up): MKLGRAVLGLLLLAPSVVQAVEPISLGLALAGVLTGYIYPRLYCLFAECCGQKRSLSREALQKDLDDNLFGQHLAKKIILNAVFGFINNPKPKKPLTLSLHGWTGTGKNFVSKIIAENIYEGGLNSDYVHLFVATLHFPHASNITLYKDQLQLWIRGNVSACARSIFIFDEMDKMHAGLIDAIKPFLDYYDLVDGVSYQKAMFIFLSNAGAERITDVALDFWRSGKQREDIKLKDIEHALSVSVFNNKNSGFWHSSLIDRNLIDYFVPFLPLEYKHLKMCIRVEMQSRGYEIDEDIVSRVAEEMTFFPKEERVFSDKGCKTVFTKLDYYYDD

As for `COC(=O)[C@@]1(Cc2ccc(OC)cc2)[C@H]2c3cc(C(=O)N4CCCC4)n(Cc4cccc5ccccc45)c3C[C@H]2CN1C(=O)c1ccccc1`, the composite z-score in [1] was 0.43; in [6] it was 0.688; in assay [7], 0.447; in the assay with Torsin-1A (Homo sapiens) [8], -0.25; with Torsin-1A (Homo sapiens) [9] it was 0.338; in assay [10], -0.338. Further, the composite z-score in assay [12] stood at 0.258. The z-score in assay [2] was -2.8 (inactive); in [3], 1.14 (inactive); in assay [4], 0.0041 (inactive); in [5] it was 0.259 (inactive); in [11], -0.492 (inactive); in assay [13], 3.9 (inactive). Also, the z-score in assay [14] is 0.408 (inactive); in assay [15], 1.48 (inactive); in assay [16], 0.983 (inactive); in [17], 0.0019; in [18], 0.208 (inactive); in assay [19], 1.74 (inactive). This compound displayed a z-score in assay [20] of -1.45.

Turning to `CN1C(=O)C2C=CC(C(O)c3cccc(O)c3)N(Nc3ccccc3)C2C1=O` (stereo not given), the composite z-score was 0.0652 in [1]; -0.404 in assay [6]; 0.142 in [7]; -0.379 with Torsin-1A (Homo sapiens) [8]; 0.548 with Torsin-1A (Homo sapiens) [9]; -0.128 in assay [10]. The same compound returned a composite z-score in [12] of 0.147. Moreover, the z-score was 0.656 (inactive) in assay [2]; 0.373 (inactive) in [3]; 0.0501 (inactive) in [4]; 0.233 (inactive) in [5]; -0.85 (inactive) in assay [11]; -0.0746 (inactive) in assay [13]. In addition, the z-score is 0.253 (inactive) in assay [14]; -0.606 (inactive) in assay [15]; 0.287 (inactive) in [16]; -0.967 in assay [17]; -2.6 (inactive) in assay [18]; -5.27 (inactive) in [19]. The same compound came in with a z-score in assay [20] of -4.62.

On to `CN1C(=O)C2C=CC(C(O)c3ccccn3)N(N(c3ccccc3)c3ccccc3)C2C1=O` (stereo not given), for which the composite z-score in assay [1] was 0.485; in assay [6] it was -0.0902; in assay [7], 0.167; in the assay with Torsin-1A (Homo sapiens) [8], 0.678; with Torsin-1A (Homo sapiens) [9] it was 0.291; in [10], 0.424. Also, in [12], the composite z-score is 0.0774. The z-score in assay [2] was 0.346 (inactive); in [3], -1.26 (inactive); in assay [4], 0.0569 (inactive); in assay [5], -0.164 (inactive); in [11], -1.06 (inactive); in assay [13] it was 1.5 (inactive). Besides, the z-score in assay [14] is 1.14 (inactive); in [15], 0.303 (inactive); in assay [16], 1.05 (inactive); in assay [17], -0.618; in assay [18], -0.486 (inactive); in assay [19], -1.94 (inactive). In assay [20], this compound showed a z-score of -2.33.

Take `COC(=O)c1nc2oc1CC[C@@H](CO)NC(=O)N(C)Cc1cnnn1C[C@H](Cc1ccccc1)NC2=O`: the composite z-score is -0.202 in [1]; -0.65 in assay [6]; -0.268 in [7]; -0.182 in the assay with Torsin-1A (Homo sapiens) [8]; -0.533 with Torsin-1A (Homo sapiens) [9]; 0.272 in [10]. The compound further yielded a composite z-score in assay [12] of -0.101. Moreover, the z-score in assay [2] was -0.0922 (inactive); in assay [3], -1.19 (inactive); in [4], 0.484 (inactive); in [5], -0.826 (inactive); in assay [11], 2.17 (inactive); in assay [13], 1.23 (inactive). The z-score was 0.656 (inactive) in assay [14]; 1.2 (inactive) in [15]; 0.409 (inactive) in assay [16]; 0.688 in assay [17]; -0.524 (inactive) in assay [18]; 1.35 (inactive) in assay [19]. In [20], this compound had a z-score of 0.371.

These data come from PubChem BioAssay.
